PKD1 kinase inh = PKD1 (human) kinase inhibition; PKD1 kinase fluorescence polarization assay; inhibition, % (test concentration not listed); hit rate 0.056% among 200,000; AID 797; in the data active means inhibition above about 50%
UBC9 SUMO inh = SUMOylation inhibition; P63279; HTRF SUMOylation assay, SAE1/SAE2 + UBC9, in vitro; inhibition, % at 35 µM; hit rate 0.36% among 290,000; AID 2006; in the data active means inhibition above about 50%, passing the limit was not always enough
Redox H2O2 prof = compounds producing H2O2 with reducing agent – biochemical, NIH compound library profiling, artefact control for MLSCN library redox annotation, primary screen; DTT-dependent redox cycling H2O2, phenol red/HRP absorbance; 100% = 100 µM peroxide control, 0% = buffer; activation, % at 10 µM; hit rate 0.03% among 200,000; AID 878;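 active means activation of at least 50% relative to the plate's high and low controls in the primary single-dose screen; inactive means activation below 50%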;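 further: compound incubated with DTT at 0.8 mM final as the reducing agent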
p97 inhibitor = inhibitors of human p97 ATPase; hit rate 0.42% among 220,000; AID 1481; recombinant p97 ATPase, Kinase-Glo ATP luminescence, 3 h; inhibition, % at 8 µM; in the data active means inhibition above about 15%;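 further: 0% = DMSO vehicle and 100% = wells lacking enzyme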
Furin inh = blocks human furin protease activity; P09958; purified furin, fluorogenic substrate cleavage; inhibition, % at 20 µM or 30 µM; hit rate 0.061% among 220,000; in the data active means inhibition above about 25%
FAS TE block = blocks the thioesterase domain of human fatty acid synthase. AID 602261. inhibition, % at 15 µM. recombinant FAS-TE, OMFH fluorogenic substrate, fluorescence endpoint. hit rate 0.67% among 360,000;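 active means compounds whose normalised, plate-corrected inhibition of enzyme fluorescence in the single-dose primary screen is 50% or more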;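 further: 0% = DMSO with enzyme and 100% = substrate without enzyme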
FAS-TE conf = confirmation of human fatty acid synthase thioesterase inhibitors. shares compounds with FAS TE block. recombinant FAS-TE, OMFH fluorogenic substrate, fluorescence. inhibition, % at 15 µM. hit rate 45% among 2,300. AID 624325;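 active means compounds inhibiting the enzyme by at least 50% at 15 µM in any one of the replicates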;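 further: 0% = enzyme with DMSO only and 100% = wells lacking enzyme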
* marks the source's active call; other numbers are inactive results. Sampled rows, rich in hits. Any-hit rate of the full collection: about 1.2%.

Results for O=C(c1ccc([N+](=O)[O-])cc1)N1CCC(Cc2ccccc2)CC1 ?
PKD1 kinase inh: -7; UBC9 SUMO inh: -5; Redox H2O2 prof: 0; p97 inhibitor: -1; Furin inh: -15; FAS TE block: 59*; FAS-TE conf: 54*

What do the screens show for `CC1CCCCN1c1ncnc(N)c1[N+](=O)[O-]` (configuration not stated)?
PKD1 kinase inh: -2; UBC9 SUMO inh: 18; Redox H2O2 prof: 0; p97 inhibitor: -2; Furin inh: -7; FAS TE block: -3

What do the screens show for `Cc1[nH][nH]c(=O)c1C(c1ccc(-c2ccc(F)cc2)o1)c1c(C)[nH][nH]c1=O`?
PKD1 kinase inh: -3; UBC9 SUMO inh: 87; Redox H2O2 prof: -1; p97 inhibitor: 9; Furin inh: -13; FAS TE block: 33

How did CC(CCC(=O)NN)C1CCC2C3CCC4CC(O)CCC4(C)C3CCC12C (configuration not stated) do in these assays?
FAS TE block: 6

What do the screens show for `COc1ccc(-c2nnc(SCC(=O)Nc3ncc(C(F)(F)F)cc3Cl)n2CC(C)C)cc1`?
PKD1 kinase inh: 3; UBC9 SUMO inh: -2; Redox H2O2 prof: 0; p97 inhibitor: 2; Furin inh: -14; FAS TE block: 79*; FAS-TE conf: 81*

Results for COc1ccc(-n2c(N)c(C(=O)NCC3CCCO3)c3nc4ccccc4nc32)c(OC)c1 (configuration not stated) ?
PKD1 kinase inh: -14; UBC9 SUMO inh: 82; Redox H2O2 prof: 2; p97 inhibitor: 5; Furin inh: -30; FAS TE block: 10

Results for O=C(COC(=O)CCc1c[nH]c2ccccc12)Nc1cc([N+](=O)[O-])ccc1Cl ?
PKD1 kinase inh: -2; UBC9 SUMO inh: -18; Redox H2O2 prof: 0; p97 inhibitor: -1; Furin inh: -21; FAS TE block: 56*; FAS-TE conf: 55*

How did O=C(NCc1ccc(Cl)cc1)C1CC(O)CN1S(=O)(=O)c1ccc(Cl)cc1 (configuration not stated) do in these assays?
UBC9 SUMO inh: 5; FAS TE block: 6

How did Cc1cnc(NC(=O)c2cc(S(=O)(=O)N(C)C)ccc2N2CCCC2)s1 do in these assays?
FAS TE block: 3

Results for O=C(CCNc1ccc(Br)cc1)c1cccc([N+](=O)[O-])c1 ?
PKD1 kinase inh: 3; UBC9 SUMO inh: 3; Redox H2O2 prof: 11; p97 inhibitor: 3; Furin inh: -25; FAS TE block: 64*; FAS-TE conf: 53*

Results for CCSc1nc(C)c(C(C)=O)cc1C#N ?
PKD1 kinase inh: -6; UBC9 SUMO inh: 10; Redox H2O2 prof: 0; p97 inhibitor: 4; Furin inh: -18; FAS TE block: 13

What do the screens show for `O=S(=O)(c1ccc(-c2csc(-c3cccnc3)n2)cc1)N1CCOCC1`?
PKD1 kinase inh: 3; UBC9 SUMO inh: 4; Redox H2O2 prof: -1; p97 inhibitor: 2; Furin inh: -19; FAS TE block: 79*; FAS-TE conf: 82*

What do the screens show for `O=C(O)CN1C(=O)/C(=C\c2ccccc2OCc2ccc(Cl)cc2)SC1=S`?
UBC9 SUMO inh: -4; FAS TE block: 14

How did Cc1ccc(C)c(C(=O)NC(C)CCc2ccccc2)c1 (configuration not stated) do in these assays?
PKD1 kinase inh: -6; UBC9 SUMO inh: -22; Redox H2O2 prof: 0; p97 inhibitor: -5; Furin inh: -20; FAS TE block: -2

How did CCN1C(=O)[C@H]2[C@@H](c3ccc(C)cc3)N3C(=O)N(c4cccc(Br)c4)C(=O)[C@@]3(Cc3ccccc3)[C@H]2C1=O do in these assays?
FAS TE block: 67*; FAS-TE conf: 25

Results for Cc1ccc(S(=O)(=O)N2CCN(C(=O)c3cc4c(C)nn(-c5ccccc5)c4s3)CC2)cc1 ?
PKD1 kinase inh: -1; UBC9 SUMO inh: 0; Redox H2O2 prof: 8; p97 inhibitor: 4; Furin inh: -13; FAS TE block: 62*; FAS-TE conf: 13

What do the screens show for `CC(C(=O)NCCC1=CCCCC1)c1ccc([N+](=O)[O-])cc1` (configuration not stated)?
PKD1 kinase inh: 4; UBC9 SUMO inh: 0; Redox H2O2 prof: -2; p97 inhibitor: -6; Furin inh: -13; FAS TE block: 70*; FAS-TE conf: 69*

Results for O=C1OCCN1C(=O)[C@H]1[C@H](c2ccc([N+](=O)[O-])cc2)C(c2ccccc2)=NN1c1ccc(Br)cc1 ?
FAS TE block: 90*; FAS-TE conf: 12

Results for Cc1cc2nc(/N=C(\N)NC(=O)N3c4ccccc4Sc4ccccc43)nc(C)c2cc1C ?
PKD1 kinase inh: -1; UBC9 SUMO inh: -7; Redox H2O2 prof: 0; p97 inhibitor: 4; Furin inh: -5; FAS TE block: 62*; FAS-TE conf: 14

Results for CC[C@@]12C(=O)N(c3cccc(F)c3)C(=O)N1[C@H](c1ccc(Cl)cc1)[C@@H]1C(=O)N(C3CCCCC3)C(=O)[C@@H]12 ?
FAS TE block: 67*; FAS-TE conf: 22

How did COc1ccccc1CNC(=O)c1oc2ccccc2c1C do in these assays?
UBC9 SUMO inh: 0; FAS TE block: 11

What do the screens show for `COc1ccc2c(c1)OC[C@H]1[C@H]2N2C(=O)CN(Cc3ccccc3)C(=O)[C@@]2(C)[C@H]1c1ccccc1`?
FAS TE block: 49

What do the screens show for `Cc1cc(C(=O)N2CCCC(N3CCN(c4ccccc4C)CC3)C2)no1` (configuration not stated)?
FAS TE block: -3

How did CC(C)(C)C1CCN2CCCC(c3ccccc3)(C1)C2=O (configuration not stated) do in these assays?
FAS TE block: -2

How did Cn1c(SCC(=O)N2c3ccccc3CCc3ccccc32)nnc1-c1cc2ccccc2cc1O do in these assays?
PKD1 kinase inh: -7; UBC9 SUMO inh: 32; Redox H2O2 prof: 0; p97 inhibitor: -8; Furin inh: -2; FAS TE block: 67*; FAS-TE conf: 9

Results for CC(C)c1nc2sc3c(=O)[nH]cnc3c2c2c1CCC2 ?
PKD1 kinase inh: -6; UBC9 SUMO inh: 11; Redox H2O2 prof: 0; p97 inhibitor: 9; Furin inh: -11; FAS TE block: -2

How did CC(C)Cn1c(N)c(C(=O)COC(=O)c2cccn2C)c(=O)n(C)c1=O do in these assays?
FAS TE block: 2

What do the screens show for `Cc1ccccc1OCCn1c(S(=O)(=O)O)nc2c(N)ncnc21`?
UBC9 SUMO inh: 7; FAS TE block: -1

Results for O=C(Nc1cccc([N+](=O)[O-])c1)Nc1ccc2c(c1)CCC2 ?
UBC9 SUMO inh: 0; FAS TE block: 53*; FAS-TE conf: 14

Source: PubChem
